Source: ChEMBL document CHEMBL1201862, “PubChem BioAssay data set” (2004)
Among all 400,000 compounds or so, about 2,100 (0.53%) were called active. About 14% were inconclusive and are not listed. How the calls were made is not given here. The full list was thinned out, with actives kept by preference.

What follows are compounds tested against Ataxin-2 (Homo sapiens) (UniProt Q99700) (assay: qHTS for Inhibitors of ATXN expression.).
Assay type: functional

Ataxin-2 (Homo sapiens), sequence (Q99700 whole entry): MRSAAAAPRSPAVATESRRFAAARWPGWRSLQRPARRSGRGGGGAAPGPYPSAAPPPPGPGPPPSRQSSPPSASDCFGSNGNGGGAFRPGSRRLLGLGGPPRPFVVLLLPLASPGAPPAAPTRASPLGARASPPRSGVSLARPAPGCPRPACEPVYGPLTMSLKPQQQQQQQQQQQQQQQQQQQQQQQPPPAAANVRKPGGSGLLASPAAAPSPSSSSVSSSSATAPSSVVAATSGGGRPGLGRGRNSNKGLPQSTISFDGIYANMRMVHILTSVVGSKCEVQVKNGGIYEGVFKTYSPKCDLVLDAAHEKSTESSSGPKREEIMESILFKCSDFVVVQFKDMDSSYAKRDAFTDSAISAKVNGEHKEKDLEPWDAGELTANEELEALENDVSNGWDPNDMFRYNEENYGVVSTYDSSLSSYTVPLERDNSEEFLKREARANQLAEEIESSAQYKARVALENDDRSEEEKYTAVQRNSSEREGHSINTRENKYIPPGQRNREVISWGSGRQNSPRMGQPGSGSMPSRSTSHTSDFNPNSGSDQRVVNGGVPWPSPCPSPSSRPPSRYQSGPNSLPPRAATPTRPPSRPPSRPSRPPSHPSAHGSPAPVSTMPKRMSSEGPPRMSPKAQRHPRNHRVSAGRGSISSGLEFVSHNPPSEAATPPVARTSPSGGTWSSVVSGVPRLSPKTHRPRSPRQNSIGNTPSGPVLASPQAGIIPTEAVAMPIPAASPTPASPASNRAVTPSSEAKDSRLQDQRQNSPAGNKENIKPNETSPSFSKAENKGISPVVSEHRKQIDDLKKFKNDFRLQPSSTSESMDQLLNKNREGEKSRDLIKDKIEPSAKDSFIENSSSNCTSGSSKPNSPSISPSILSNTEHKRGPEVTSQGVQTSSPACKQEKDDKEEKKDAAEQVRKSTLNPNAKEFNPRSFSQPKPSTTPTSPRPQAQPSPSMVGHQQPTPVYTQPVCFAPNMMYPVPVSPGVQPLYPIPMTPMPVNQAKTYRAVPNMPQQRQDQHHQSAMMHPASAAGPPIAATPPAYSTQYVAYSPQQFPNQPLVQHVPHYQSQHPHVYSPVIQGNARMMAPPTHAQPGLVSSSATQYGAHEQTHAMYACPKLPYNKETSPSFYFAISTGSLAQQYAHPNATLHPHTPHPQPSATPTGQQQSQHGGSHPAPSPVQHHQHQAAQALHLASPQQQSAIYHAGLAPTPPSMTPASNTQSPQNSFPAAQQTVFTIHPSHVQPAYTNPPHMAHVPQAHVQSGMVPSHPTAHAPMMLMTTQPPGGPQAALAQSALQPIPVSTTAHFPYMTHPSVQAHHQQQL

**Q.** How did the Potency turn out when `S=C(Nc1ccc(Cl)c(Cl)c1)NC1CCN(Cc2ccccc2)CC1` was run?
**A.** The Potency was 28.2 µM (active).

**Q.** For `N#CC1=C(N)OC2=C(CC/C2=C\c2ccccc2Cl)C1c1ccccc1Cl` (configuration not stated), which Potency is on record?
**A.** Its Potency is “inactive”.

**Q.** With `C[C@@H]1O[C@H](O[C@@H]2[C@H](C)O[C@H](O[C@@H]3[C@H](C)O[C@H](O[C@H]4CC[C@]5(C)[C@@H](CC[C@@H]6[C@H]5C[C@@H](O)[C@]5(C)[C@@H](C7=CC(=O)OC7)CC[C@]65O)C4)C[C@@H]3O)C[C@@H]2O)C[C@H](O)[C@@H]1O` as the compound, how does the Potency read?
**A.** Its Potency is 0.224 µM (active).

**Q.** `Cc1cc(Cl)ccc1OCC(=O)OCC(=O)Nc1cccnc1Cl` was tested. Which Potency did it give?
**A.** The Potency was “inactive”.

**Q.** Which Potency does the source give for `CC(C)(C)[C@H](N)C(=O)N[C@H]1CCC2C3CC=C4C[C@@H](O)CC[C@]4(C)C3CC[C@@]21C` (some centres not stated) here?
**A.** The Potency was 37.7 µM (active).

**Q.** `Oc1c(Cl)cc(Cl)cc1/C=N/NC(=S)NC1CC2C=CC1C2` (configuration not stated) was tested. Which Potency did it give?
**A.** The Potency was “inactive”.

**Q.** How did the Potency turn out when `COc1ccc(C(=O)COc2ccccc2C#N)cc1` was run?
**A.** The Potency was “inactive”.

**Q.** Which Potency does the source give for `NC(=O)c1ccsc1NC(=O)Cc1ccc([N+](=O)[O-])cc1` here?
**A.** The Potency was “inactive”.

**Q.** `COC(=O)c1cc(NC(=O)CN2CCN(C(C)=O)CC2)cc(C(=O)OC)c1` was tested. Which Potency did it give?
**A.** Its Potency is “inactive”.

**Q.** Which Potency does the source give for `Nc1nc(O)c(CCCOc2ccc(NC(=O)CBr)cc2)c(-c2ccccc2)n1` here?
**A.** Its Potency is 25.1 µM (active).

**Q.** For `COc1ccc(/N=c2\oc3c(OC)cccc3cc2C(=O)NCc2ccco2)c(OC)c1`, which Potency is on record?
**A.** The Potency was 22.4 µM (active).

**Q.** Which Potency does the source give for `NNC(=O)c1oc2nc(-c3ccccc3)cc(-c3ccccc3)c2c1N` here?
**A.** Its Potency is “inactive”.

**Q.** With `CN1CCN(c2nc(-c3ccc(Cl)cc3)nc3ccccc23)CC1` as the compound, how does the Potency read?
**A.** The Potency was “inactive”.

**Q.** With `CC(=O)c1ccccc1NC(=O)c1cc(S(=O)(=O)N2CCOCC2)ccc1N1CCCC1` as the compound, how does the Potency read?
**A.** The Potency was “inactive”.

**Q.** Which Potency does the source give for `O=C(N/N=C/c1cccc2cccnc12)[C@H]1C[C@@H]1c1ccccc1` here?
**A.** Its Potency is “inactive”.

**Q.** `COc1ccc(C(=O)C(CN2CCCC2)c2ccccc2)cc1` (configuration not stated) was tested. Which Potency did it give?
**A.** The Potency was 28.2 µM (active).

**Q.** Which Potency does the source give for `CCN(CC)c1ccc(C(=O)OCC(=O)N(C(C)C)C(C)C)cc1` here?
**A.** Its Potency is “inactive”.

**Q.** `O=S(=O)([N-]c1nc2ccccc2nc1-[n+]1ccn(Cc2ccccc2)c1)c1ccc(Br)cc1` was tested. Which Potency did it give?
**A.** Its Potency is “inactive”.

**Q.** With `Cc1ccc(Nc2c(-c3ccsc3)nc3cccc(C)n23)cc1` as the compound, how does the Potency read?
**A.** The Potency was 25.1 µM (active).

**Q.** For `CC1(C)CC(=O)C2=C(C1)c1c(ccc3ccccc13)NC2c1ccc(OCC(=O)O)cc1` (configuration not stated), which Potency is on record?
**A.** The Potency was “inactive”.

**Q.** How did the Potency turn out when `COc1ccc(Nc2nc3c(C)cccc3cc2C#N)cc1` was run?
**A.** The Potency was “inactive”.

**Q.** With `Cc1cc(C)n(-c2ccc(C(=O)NCC(=O)Nc3cc(Cl)ccc3Cl)cc2)n1` as the compound, how does the Potency read?
**A.** Its Potency is “inactive”.

**Q.** For `Cc1c(N=C2C=C(Br)C(=O)C(Br)=C2)c(=O)n(-c2ccccc2)n1C`, which Potency is on record?
**A.** Its Potency is “inactive”.

**Q.** `O=C(NCc1ccccc1Cl)C1CCCO1` (configuration not stated) was tested. Which Potency did it give?
**A.** The Potency was “inactive”.

**Q.** How did the Potency turn out when `Cc1ccc(Sc2c([N+](=O)[O-])c(=O)n(C)c3ccccc23)cc1` was run?
**A.** The Potency was 28.2 µM (active).

**Q.** With `CCCn1c(=N)c(C(=O)NCc2cccnc2)cc2c(=O)n3ccccc3nc21` as the compound, how does the Potency read?
**A.** The Potency was “inactive”.

**Q.** With `COc1ccc(N2CCN(C(=O)c3ccc(Cn4c(=S)[nH]c5ccc(N6CCOCC6)cc5c4=O)cc3)CC2)cc1` as the compound, how does the Potency read?
**A.** Its Potency is “inactive”.

**Q.** Which Potency does the source give for `CCOC(=O)c1c(-c2ccccc2)oc2ccc(OCC(O)CNCCN(C)C)cc12` (configuration not stated) here?
**A.** The Potency was “inactive”.

**Q.** Which Potency does the source give for `CC(C)C1C(=O)N(Cc2cn(CCC3OCCCO3)nn2)CCS(=O)(=O)N1Cc1ccc(-c2ccc(Cl)c(Cl)c2)cc1` (configuration not stated) here?
**A.** The Potency was 31.6 µM (active).

**Q.** Which Potency does the source give for `Cc1ccc(Nc2nc(N)nc(CCl)n2)cc1` here?
**A.** Its Potency is 4.74 µM (active).

**Q.** Which Potency does the source give for `C[C@H]1CN([C@@H](C)CO)C(=O)Cc2cc(NC(=O)CCC(F)(F)F)ccc2O[C@H]1CN(C)Cc1ccc(C(F)(F)F)cc1` here?
**A.** The Potency was 39.8 µM (active).

**Q.** Which Potency does the source give for `CC1(C)CC(=O)C=C(Nc2cccc(C(F)(F)F)c2)C1` here?
**A.** Its Potency is “inactive”.

**Q.** For `Cc1nc(-c2ccccc2)sc1-c1ccnn1C`, which Potency is on record?
**A.** The Potency was “inactive”.

**Q.** How did the Potency turn out when `Cc1ccc2nc(O)c(C3C(C#N)=C(N)Oc4c3ccc3cccnc43)cc2c1` (configuration not stated) was run?
**A.** The Potency was 22.4 µM (active).

**Q.** For `CCOc1ccc2nc(NCCCNS(=O)(=O)c3ccc(F)cc3)c(C#N)cc2c1`, which Potency is on record?
**A.** Its Potency is “inactive”.

**Q.** How did the Potency turn out when `O=c1oc2cc(O)ccc2cc1-c1nc2c(s1)CCc1ccccc1-2` was run?
**A.** The Potency was “inactive”.

**Q.** With `COc1cccc(-c2ccc3c(N)c(C(=O)c4ccc(Cl)cc4)sc3n2)c1` as the compound, how does the Potency read?
**A.** The Potency was “inactive”.

**Q.** `O=C1C(=C(I)I)c2ccccc2-c2ccccc21` was tested. Which Potency did it give?
**A.** Its Potency is 26.7 µM (active).

**Q.** Which Potency does the source give for `CCc1ccccc1-n1c(N)c(C(=O)OC)c2nc3ccccc3nc21` here?
**A.** The Potency was “inactive”.

**Q.** With `O=C(Nc1nnc(-c2ccccc2)o1)c1ccc(Cl)cc1` as the compound, how does the Potency read?
**A.** The Potency was 39.8 µM (active).

**Q.** With `COc1cc(/C=C2\CCc3c2nc2ccccc2c3C(=O)O)cc(OC)c1OC` as the compound, how does the Potency read?
**A.** Its Potency is “inactive”.

**Q.** For `COc1ccc(-n2sc3ccccc3c2=O)cc1`, which Potency is on record?
**A.** Its Potency is 22.4 µM (active).

**Q.** How did the Potency turn out when `COCCNC(=O)c1nn2c(C(F)(F)F)cc(-c3ccccc3)nc2c1Cl` was run?
**A.** The Potency was “inactive”.

**Q.** `O=C1/C(=C/Nn2cnnc2)c2ccccc2C(=O)N1c1ccccc1` was tested. Which Potency did it give?
**A.** Its Potency is “inactive”.

**Q.** Which Potency does the source give for `Cc1ccnc(NC(=O)CCC(=O)N(CC(=O)NC2CCCCC2)C2CCCC2)c1` here?
**A.** Its Potency is “inactive”.

**Q.** How did the Potency turn out when `COc1ccccc1CCNC(=O)CCNS(=O)(=O)c1ccc(NC(C)=O)cc1` was run?
**A.** The Potency was “inactive”.

**Q.** How did the Potency turn out when `Cc1oc(CC(C)C)cc1C(=O)NCCCC(=O)O` was run?
**A.** Its Potency is “inactive”.

**Q.** Which Potency does the source give for `N#C/C(=C\c1ccccc1C(=O)O)c1nc2ccccc2[nH]1` here?
**A.** The Potency was “inactive”.

**Q.** With `CCNc1cc2oc(=O)c(CN3CCOCC3)c(C)c2cc1C` as the compound, how does the Potency read?
**A.** Its Potency is “inactive”.

**Q.** For `O=C(/C=C/c1cccc(Cl)c1)OCC(=O)c1ccc[nH]1`, which Potency is on record?
**A.** The Potency was “inactive”.

**Q.** For `COc1ccc(C(=O)Nc2ccc(OCC(=O)N3CCOCC3)cc2)c(OC)c1OC`, which Potency is on record?
**A.** Its Potency is “inactive”.

**Q.** How did the Potency turn out when `C=CCNc1nc2ccccc2nc1NS(=O)(=O)c1ccc(F)cc1` was run?
**A.** The Potency was “inactive”.
